Assay [1] addresses human Elastase, ELANE (gene 1991) (UniProt P08246). The experiment in a line: NVS_ENZ_hElastase: NovaScreen (NVS) Enzymatic Assay for human Elastase (AID 2283153). In outline:
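Cell-free elastase from human neutrophils, 1.5 h after dosing, activity read by absorbance. Primary screen in duplicate at 25 uM; hits (e.g., 30% inhibition) rerun in singleton concentration-response up to 50 uM, fitted versus DMSO.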

Assay [2] addresses human Esterase Plasma (ES), BCHE (gene 590) (UniProt P06276). The experiment in a line: NVS_ENZ_hES: NovaScreen (NVS) Enzymatic Assay for human Esterase Plasma (ES) (AID 2283157). In a few lines: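 Chemicals were added to plasma-extracted human enzyme in a cell-free format, and activity was read colorimetrically after 0.25 hour. Activity loss was referenced to DMSO; concentration-response top dose was 50 uM.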

The target in assay [3] is human Ephrin type-A Receptor 1 (EphA1), EPHA1 (gene 2041) (UniProt P21709). The experiment in a line: NVS_ENZ_hEphA1: NovaScreen (NVS) Enzymatic Assay for human Ephrin type-A Receptor 1 (EphA1) (AID 2283158).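 Further: activity is signal loss versus DMSO meaning EphA1 kinase inhibition.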 In outline: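 Cell-free enzymatic assay with recombinant EphA1 and fluorescent substrate; product separated by electrophoretic mobility shift, fluorescence intensity read 1 hour after dosing. Loss of signal versus DMSO baseline; primary duplicate screen at 25 uM, actives followed to 50 uM top concentration.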

Assay [4] addresses human MAP Kinase-Activated Protein Kinase 2 (MAPKAPK2), MAPKAPK2 (gene 9261) (UniProt P49137). The experiment in a line: NVS_ENZ_hMAPKAPK2: NovaScreen (NVS) Enzymatic Assay for human MAP Kinase-Activated Protein Kinase 2 (MAPKAPK2) (AID 2283178). In a few lines:
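Cell-free recombinant human MAPKAPK2 activity measured by fluorescence with electrophoretic mobility shift separation of substrate and product, 1 hr after dosing. Loss of signal versus DMSO; primary screen at 25 uM, concentration-response up to 50 uM.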

In assay [5] the target is human Matrix Metalloproteinase-7 (MMP7), MMP7 (gene 4316) (UniProt P09237). The experiment in a line: NVS_ENZ_hMMP7: NovaScreen (NVS) Enzymatic Assay for human Matrix Metalloproteinase-7 (MMP7) (AID 2283183). In outline:
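Cell-free fluorescence enzymatic assay read 1 h after compound addition, activity loss analyzed against DMSO. Primary duplicate testing at 25 uM; compounds meeting threshold rerun in singleton concentration-response up to 50 uM.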

The target in assay [6] is Histone deacetylase 3 (Homo sapiens) (UniProt O15379). The experiment in a line: NVS_ENZ_hHDAC3: NovaScreen (NVS) Enzymatic Assay for human Histone Deacetylase 3 (HDAC3) (AID 2283163). In a few lines: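 Recombinant human HDAC3 with fluorescent substrate, 1 h after dosing; product separated from substrate by electrophoretic mobility shift and read by fluorescence. Primary screen at 25 uM in duplicate; actives (e.g. ≥30% inhibition) retested in concentration-response up to 50 uM.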

For assay [7], the target named is Glycogen synthase kinase-3 beta (Homo sapiens) (UniProt P49841). In words: NVS_ENZ_hGSK3b: NovaScreen (NVS) Enzymatic Assay for human Glycogen Synthase Kinase-3 beta (GSK3b) (AID 2283165). In a few lines:
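Recombinant enzyme with specific fluorescent substrate, 1 h, product separated by electrophoretic mobility shift. Primary duplicate screen at 25 uM; actives (e.g. 30% inhibition) followed in singleton concentration-response to 50 uM. Signal loss fitted versus DMSO.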

In assay [8] the target is human Matrix Metalloproteinase-3 (MMP3), MMP3 (gene 4314) (UniProt P08254). In words: NVS_ENZ_hMMP3: NovaScreen (NVS) Enzymatic Assay for human Matrix Metalloproteinase-3 (MMP3) (AID 2283185). In a few lines:
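Cell-free recombinant human MMP3 activity, fluorescence intensity read 1 h after dosing. Primary screen duplicate at 25 uM, actives retested in concentration series; loss of signal vs DMSO baseline.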

Assay [9] deals with human FYN Proto-Oncogene, Src family Tyrosine Kinase (Fyn), FYN (gene 2534) (UniProt P06241). In words: NVS_ENZ_hFyn: NovaScreen (NVS) Enzymatic Assay for human FYN Proto-Oncogene, Src family Tyrosine Kinase (Fyn) (AID 2283161). In outline:
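Recombinant enzyme with fluorescent substrate, product separated by electrophoretic mobility shift; read 1 h after dosing. Duplicate 25 uM single-point screen, actives retested in concentration series; loss of signal vs DMSO.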

SMILES strings stand for the structures. Records with an inconclusive call do not appear. Activity calls are given as the source filed them. How the source made its calls: active means hit-call score of the fitted dose curve at least 0.9, where 1 is the maximum; inconclusive means response in the unintended direction; inactive means score below 0.9.

Chain of human MAP Kinase-Activated Protein Kinase 2 (MAPKAPK2), MAPKAPK2 (gene 9261) (P49137 whole entry, looked up): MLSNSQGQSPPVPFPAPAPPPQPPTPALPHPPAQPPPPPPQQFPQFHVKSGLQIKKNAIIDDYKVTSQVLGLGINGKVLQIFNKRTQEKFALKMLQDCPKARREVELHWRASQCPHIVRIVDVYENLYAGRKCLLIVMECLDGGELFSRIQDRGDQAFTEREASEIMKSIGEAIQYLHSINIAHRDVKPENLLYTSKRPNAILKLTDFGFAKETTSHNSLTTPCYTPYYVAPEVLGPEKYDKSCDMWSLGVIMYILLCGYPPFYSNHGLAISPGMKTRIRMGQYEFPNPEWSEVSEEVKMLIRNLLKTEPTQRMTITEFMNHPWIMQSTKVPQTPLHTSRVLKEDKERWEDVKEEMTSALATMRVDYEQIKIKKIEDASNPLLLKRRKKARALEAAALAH
Chain of human Esterase Plasma (ES), BCHE (gene 590) (P06276 whole entry, looked up): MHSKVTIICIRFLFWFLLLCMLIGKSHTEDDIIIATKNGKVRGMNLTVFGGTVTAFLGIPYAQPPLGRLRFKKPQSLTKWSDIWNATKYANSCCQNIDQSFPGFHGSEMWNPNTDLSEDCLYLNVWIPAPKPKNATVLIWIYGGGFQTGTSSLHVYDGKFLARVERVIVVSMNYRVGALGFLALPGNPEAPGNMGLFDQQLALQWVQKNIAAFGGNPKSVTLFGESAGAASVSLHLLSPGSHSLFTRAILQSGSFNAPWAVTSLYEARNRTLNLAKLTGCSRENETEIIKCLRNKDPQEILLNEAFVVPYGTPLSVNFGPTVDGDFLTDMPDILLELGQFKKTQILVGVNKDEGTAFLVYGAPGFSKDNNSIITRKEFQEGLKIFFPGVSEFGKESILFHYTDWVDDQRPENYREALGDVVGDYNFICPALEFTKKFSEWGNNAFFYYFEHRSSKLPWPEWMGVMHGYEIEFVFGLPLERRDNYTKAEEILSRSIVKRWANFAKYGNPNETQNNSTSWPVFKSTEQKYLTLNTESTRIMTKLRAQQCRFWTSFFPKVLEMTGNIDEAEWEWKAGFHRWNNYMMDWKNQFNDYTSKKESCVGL
Chain of human Matrix Metalloproteinase-7 (MMP7), MMP7 (gene 4316) (P09237 whole entry, looked up): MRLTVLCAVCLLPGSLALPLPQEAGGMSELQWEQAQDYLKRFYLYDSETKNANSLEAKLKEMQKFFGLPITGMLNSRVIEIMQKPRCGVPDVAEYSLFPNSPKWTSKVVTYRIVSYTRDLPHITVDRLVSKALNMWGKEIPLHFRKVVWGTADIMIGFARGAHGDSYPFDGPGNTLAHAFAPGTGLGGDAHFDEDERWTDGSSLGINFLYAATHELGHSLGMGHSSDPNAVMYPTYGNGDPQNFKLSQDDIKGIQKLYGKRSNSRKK
Chain of human Elastase, ELANE (gene 1991) (P08246 whole entry, looked up): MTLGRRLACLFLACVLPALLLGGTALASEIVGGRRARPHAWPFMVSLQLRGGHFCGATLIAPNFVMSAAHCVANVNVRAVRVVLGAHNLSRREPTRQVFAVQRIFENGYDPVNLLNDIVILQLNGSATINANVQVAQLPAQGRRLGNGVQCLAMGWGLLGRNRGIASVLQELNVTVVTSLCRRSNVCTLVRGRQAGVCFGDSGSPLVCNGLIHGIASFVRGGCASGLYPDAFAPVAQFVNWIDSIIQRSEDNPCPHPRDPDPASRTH
Chain of Glycogen synthase kinase-3 beta (Homo sapiens) (P49841 whole entry, looked up): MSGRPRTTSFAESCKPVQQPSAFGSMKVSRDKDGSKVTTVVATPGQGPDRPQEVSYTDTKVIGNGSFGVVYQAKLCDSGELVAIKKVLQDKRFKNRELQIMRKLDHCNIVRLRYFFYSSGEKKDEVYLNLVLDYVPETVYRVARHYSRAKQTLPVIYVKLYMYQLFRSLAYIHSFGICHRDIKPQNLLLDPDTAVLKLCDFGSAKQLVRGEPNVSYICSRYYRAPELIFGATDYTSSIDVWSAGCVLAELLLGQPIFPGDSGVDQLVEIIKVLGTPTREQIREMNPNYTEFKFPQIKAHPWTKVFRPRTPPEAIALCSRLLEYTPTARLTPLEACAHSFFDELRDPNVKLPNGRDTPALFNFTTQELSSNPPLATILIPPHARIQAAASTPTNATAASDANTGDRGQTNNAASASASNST
Chain of human Matrix Metalloproteinase-3 (MMP3), MMP3 (gene 4314) (P08254 whole entry, looked up): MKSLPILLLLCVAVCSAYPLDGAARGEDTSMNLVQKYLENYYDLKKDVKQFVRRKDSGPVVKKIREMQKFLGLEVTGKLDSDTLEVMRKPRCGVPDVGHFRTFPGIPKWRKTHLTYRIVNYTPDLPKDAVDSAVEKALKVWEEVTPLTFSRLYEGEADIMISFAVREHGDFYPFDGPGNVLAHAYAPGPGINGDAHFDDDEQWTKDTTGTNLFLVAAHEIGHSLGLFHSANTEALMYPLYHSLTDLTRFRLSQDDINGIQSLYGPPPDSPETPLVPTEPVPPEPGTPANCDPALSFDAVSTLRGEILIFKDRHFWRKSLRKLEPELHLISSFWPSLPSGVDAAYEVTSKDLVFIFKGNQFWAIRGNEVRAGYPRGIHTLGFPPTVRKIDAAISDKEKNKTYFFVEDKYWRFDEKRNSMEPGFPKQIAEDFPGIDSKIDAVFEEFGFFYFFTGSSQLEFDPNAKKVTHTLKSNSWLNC
Chain of human FYN Proto-Oncogene, Src family Tyrosine Kinase (Fyn), FYN (gene 2534) (P06241 whole entry, looked up): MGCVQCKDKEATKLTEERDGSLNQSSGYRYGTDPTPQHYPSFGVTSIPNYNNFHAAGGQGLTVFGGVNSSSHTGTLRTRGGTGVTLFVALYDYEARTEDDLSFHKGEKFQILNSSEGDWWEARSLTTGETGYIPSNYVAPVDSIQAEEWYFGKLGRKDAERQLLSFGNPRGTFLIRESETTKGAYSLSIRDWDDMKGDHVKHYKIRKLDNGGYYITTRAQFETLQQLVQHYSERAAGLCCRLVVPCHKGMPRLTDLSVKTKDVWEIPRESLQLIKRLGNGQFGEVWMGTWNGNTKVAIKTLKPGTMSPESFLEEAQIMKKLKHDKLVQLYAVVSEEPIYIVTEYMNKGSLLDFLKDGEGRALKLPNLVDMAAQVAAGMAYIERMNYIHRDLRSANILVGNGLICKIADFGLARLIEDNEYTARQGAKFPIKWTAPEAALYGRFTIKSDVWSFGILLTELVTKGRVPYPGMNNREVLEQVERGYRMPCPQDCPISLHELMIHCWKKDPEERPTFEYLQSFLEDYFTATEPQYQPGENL
Chain of Histone deacetylase 3 (Homo sapiens) (O15379 whole entry, looked up): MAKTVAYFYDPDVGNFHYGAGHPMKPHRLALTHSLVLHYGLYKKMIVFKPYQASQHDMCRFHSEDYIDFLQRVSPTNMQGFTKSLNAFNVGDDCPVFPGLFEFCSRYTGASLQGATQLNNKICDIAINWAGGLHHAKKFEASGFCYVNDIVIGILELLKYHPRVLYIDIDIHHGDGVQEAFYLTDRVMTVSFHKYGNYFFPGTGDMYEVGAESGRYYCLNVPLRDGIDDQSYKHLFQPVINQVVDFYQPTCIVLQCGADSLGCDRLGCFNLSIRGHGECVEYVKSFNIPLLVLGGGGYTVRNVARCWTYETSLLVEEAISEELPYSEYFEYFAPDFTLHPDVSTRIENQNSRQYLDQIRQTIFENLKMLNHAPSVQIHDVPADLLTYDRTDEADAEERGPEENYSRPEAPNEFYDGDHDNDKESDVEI
Chain of human Ephrin type-A Receptor 1 (EphA1), EPHA1 (gene 2041) (P21709 whole entry, looked up): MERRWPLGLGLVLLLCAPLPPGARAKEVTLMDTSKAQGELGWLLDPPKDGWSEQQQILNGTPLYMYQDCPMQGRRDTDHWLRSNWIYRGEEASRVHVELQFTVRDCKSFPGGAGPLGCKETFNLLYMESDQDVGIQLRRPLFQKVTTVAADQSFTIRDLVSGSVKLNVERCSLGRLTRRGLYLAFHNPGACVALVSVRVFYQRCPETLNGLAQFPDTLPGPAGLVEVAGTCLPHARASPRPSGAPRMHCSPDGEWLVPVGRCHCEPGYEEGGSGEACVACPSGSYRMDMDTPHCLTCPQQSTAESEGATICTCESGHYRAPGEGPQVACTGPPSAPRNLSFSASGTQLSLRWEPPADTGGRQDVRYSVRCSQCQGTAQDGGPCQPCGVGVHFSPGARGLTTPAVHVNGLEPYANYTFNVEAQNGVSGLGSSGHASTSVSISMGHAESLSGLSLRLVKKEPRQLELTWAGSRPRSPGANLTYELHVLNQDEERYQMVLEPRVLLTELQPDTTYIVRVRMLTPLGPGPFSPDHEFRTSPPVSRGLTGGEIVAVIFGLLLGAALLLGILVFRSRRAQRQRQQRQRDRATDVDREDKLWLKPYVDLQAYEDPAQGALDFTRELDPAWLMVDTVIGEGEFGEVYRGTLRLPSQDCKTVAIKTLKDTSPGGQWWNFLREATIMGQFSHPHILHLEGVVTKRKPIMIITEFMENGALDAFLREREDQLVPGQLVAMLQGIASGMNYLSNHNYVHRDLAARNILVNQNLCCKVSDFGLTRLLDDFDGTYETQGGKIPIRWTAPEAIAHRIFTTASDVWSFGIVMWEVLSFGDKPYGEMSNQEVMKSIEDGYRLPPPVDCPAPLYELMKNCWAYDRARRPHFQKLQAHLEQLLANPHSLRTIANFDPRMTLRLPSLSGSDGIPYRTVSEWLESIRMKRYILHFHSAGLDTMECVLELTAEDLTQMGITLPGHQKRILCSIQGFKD

For `CC(=O)NC1(c2cccc(F)c2)CCN(CC[C@@]2(c3ccc(Cl)c(Cl)c3)CN(c3ccccc3)C(=O)CO2)CC1`, the AC50 (as a rule, the concentration giving half of the maximal activity seen) in [1] is 8.58 µM (active); in assay [2] it was 3.79 µM (active).

With `CCCCCCCCCCCCCC[N+](C)(C)C`, the call in assay [3] was inactive.

On to `CC[C@H](c1ccc(O)cc1)[C@@H](CC)c1ccc(O)cc1`, for which the compound was called inactive in assay [4] and in assay [5].

Consider `Nc1cccc2c(N)cccc12`, for which the compound was classed as inactive in assay [1] and in [6].

Turning to `CCOC(=O)CC(O)(CC(=O)OCC)C(=O)OCC`, in assay [7], the result was inactive.

Take `OCCC(F)(F)C(F)(F)C(F)(F)C(F)(F)C(F)(F)C(F)(F)C(F)(F)C(F)(F)F`: in [4], the compound was classed as inactive.

Take `CC(C)CCCCCCOC(=O)CCCCC(=O)OCCCCCCC(C)C`: in [8], the compound was called inactive.

Consider `CCC(=C(c1ccc(O)cc1)c1ccc(OCCN(C)C)cc1)c1ccccc1`, for which the call in assay [9] was inactive.

Consider `CCCCC(CC)COC(=O)CCCCC(=O)OCc1ccccc1` (stereo not given), for which, in assay [2], the outcome was inactive.

Regarding `O=[N+]([O-])c1ccc(O)cc1`, the compound was called inactive in assay [7], in assay [4] and in [5].

The values above are taken from PubChem BioAssay (EPA / NIEHS).
